Screens deposited in PubChem by Broad Institute.
In the library only some 4.1% were active in any assay of this set; here they are far more common.
PglD DTNB = PglD (C. jejuni) enzyme inhibition | AID 602405 | inhibition, % at 12.5 µM | 360,000 tested, 0.098% active | purified PglD enzyme, DTNB colorimetric CoA detection; in the data active = inhibition above about 16%, passing the limit was not always enough; inconclusive = no clear call, values can overlap the other calls
ALR H2O2 inh = inhibitors of human sulfhydryl oxidase ALR; inhibition, % (no concentration beside the values); 290,000 tested, 3.8% active; AID 485317; purified ALR, DTT oxidation, H2O2 HRP-luminol luminescence; P55789;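 active = mean replicate inhibition above about 79%, with every replicate also reaching it, limit read from the data; inconclusive = only one of the two criteria met; inactive = mean below limit and not every replicate reaching it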
Env fusion inh = inhibitors of HIV Env-mediated cell fusion; HeLa-JRFL Env/CEM21 cell fusion, luciferase; inhibition, % at 12.3 µM; 360,000 tested, 1.1% active;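 active = mean replicate inhibition score of at least 50 and every replicate individually at or above 50; inconclusive = only one of the two criteria met; inactive = mean below 50 and not all replicates reaching 50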;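 also: 0% = plate neutral controls and 100% = maraviroc near 300 nM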
NSD2 inh = inhibitors of human histone methyltransferase NSD2; 310,000 tested, 0.54% active; O96028; inhibition, % at 12.5 µM; AID 743445; NSD2 peptide methylation, AlphaScreen, 120 min; in the data active = inhibition above about 50%
Casp6 inh = caspase-6 (human) enzyme inhibition; P55212; purified caspase-6, Z-VEID-R110 cleavage fluorescence; inhibition, % at 12.5 µM; 350,000 tested, 0.53% active;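 active = mean inhibition across replicates at least about 35%, with every replicate also reaching that limit, limit read from the data; inconclusive = only one of the two criteria met; inactive = neither criterion met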;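 also: 0% = median of neutral control wells and 100% = no fluorescence left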
F508del corr = CFTR F508del correction in bronchial cells. activity (quench increase), % at 7.58 µM. CFBE cells, YFP halide quenching; stimulated with forskolin plus potentiator P3; % fluorescence drop versus neutral controls. 350,000 tested, 0.36% active;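 active = mean added fluorescence quench of at least 8% versus neutral control, with both replicates also reaching 8%; inconclusive = only one of the mean or replicate conditions met; inactive = mean below 8% and not both replicates reaching 8%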;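 also: cells transiently co-express mutant CFTR-F508del with the halide-sensitive YFP; corrector assay measuring rescue of mutant channel to the surface after 24 h compound exposure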
Active calls of the source: *; ? = inconclusive; . = no result shown; [ ] = another dose, or the depositor's remark.

SMILES	PglD DTNB	ALR H2O2 inh	Env fusion inh	NSD2 inh	Casp6 inh	F508del corr
CN1C(=O)c2cc(NC(=O)c3cscn3)ccc2OC[C@H]2O[C@H](CC(=O)NCc3ccc(Cl)c(Cl)c3)CC[C@@H]21	-3	.	?	.	0	0
CCS(=O)(=O)N1CCC(c2nc(-c3ccc(C(F)(F)F)cc3)no2)CC1	-1	.	56*	0	.	.
Nc1ccc(S(=O)(=O)Nc2nc3ccccc3o2)cc1	4	18	15	6	62*	1
Cc1ccc(NC(=O)c2cccc(S(=O)(=O)N3CCN(c4ccccc4)CC3)c2)nc1	5	.	57*	0	-3	0
O=C(C=Cc1ccco1)c1cc(Cl)ccc1O	-7	.	6	8	45*	4
O=C(C[C@@H]1CC[C@@H](NC(=O)c2cccc(F)c2)[C@@H](CO)O1)NCc1ccccc1	-2	.	-4[16.7 µM]	.	-2	0
C[C@@H]1CCCCO[C@H](CN(C)S(=O)(=O)c2ccccc2)[C@H](C)CN([C@@H](C)CO)C(=O)c2cc(NS(=O)(=O)c3cn(C)cn3)ccc2O1	2	.	2[16.7 µM]	.	0	0
CN(CC(=O)Nc1ccncc1)S(=O)(=O)c1ccc(Br)cc1	1	-4	28	-4	.	.
CC1(C)CC(=O)C2=C(C1)Nc1ccccc1NC2c1ccccn1 (stereo not given)	7	83*	.	-2	.	.
C[C@@H]1CCCCO[C@H](CN(C)Cc2ccc(C(F)(F)F)cc2)[C@H](C)CN([C@H](C)CO)C(=O)c2cc(NC(=O)Cc3ccccc3)ccc2O1	2	.	57*[16.7 µM]	.	.	-1
Cc1cc(C)c(S(=O)(=O)c2c(C)cccc2C)c(OCC(C)C)n1	-1	-15	78*	-2	.	.
C=CCNC(=S)/C(=C(/[O-])c1ccc([N+](=O)[O-])cc1)[n+]1ccccc1	.	56	-3	-1	-10	0
COc1ccccc1S(=O)(=O)N[C@H]1CC[C@H](CCn2cc(C3CCCCC3)nn2)O[C@H]1CO	-2	.	16[16.7 µM]	.	2	-1
CCNC(=O)Nc1ccc2c(c1)C(=O)N(C)[C@H]1CC[C@@H](CC(=O)NCC3CCCCC3)O[C@@H]1CO2	2	.	15[16.7 µM]	.	4	-3
CC(C)N(C[C@H]1N[C@@H](CO)[C@H]1c1ccccc1)C(=O)c1ccccc1	0	.	.	.	-4	-1
C[C@@H]1CN([C@@H](C)CO)C(=O)c2cccc(NC(=O)c3cnccn3)c2O[C@@H]1CN(C)S(=O)(=O)c1cn(C)cn1	2	.	-2[16.7 µM]	.	1	2
Cc1ccc(C(=O)NC2CC(C)(C)NC(C)(C)C2)cc1C	4	99*	-75	1	.	.
COC(=O)C1=C2CC[C@H](CO)NC(=O)N[C@H](Cc3ccccc3)C(=O)NCc3cn(nn3)C[C@H](Cc3ccccc3)NC(=O)c3oc(c(C(=O)OC)c3C(=O)OC)CC[C@H](CO)NC(=O)N[C@H](Cc3ccccc3)C(=O)NCc3cn(nn3)C[C@H](Cc3ccccc3)NC(=O)C(=C1C(=O)OC)O2	-2	.	-9[16.7 µM]	.	-2	0
COCC(=O)Nc1ccc2c(c1)C(=O)N(C)[C@@H]1CC[C@@H](CC(=O)Nc3cn(C)nc3C)O[C@H]1CO2	9	.	0[16.7 µM]	.	.	-1
CC(=O)N1[C@H](CO)[C@H](c2ccc(C3=CCCC3)cc2)C12CN(C(=O)C1CC1)C2	.	.	.	.	0	-1
COc1cc(/C=C2\C(=N)N3N=C(S(C)(=O)=O)SC3=NC2=O)ccc1OC(=O)c1ccco1	0	66	-2	48	41*	2
O=C(O)c1cc2c([nH]c1=O)CCCC2	4	3	33	-1	.	.
COc1ccccc1OC(C)C(=O)Nc1nc(-c2ccc(S(=O)(=O)N3CCOCC3)cc2)cs1 (stereo not given)	1	-11	60*	18	.	.
CCc1ccc(NC(=O)CSc2nc3ccccc3nc2N2CCCC2)cc1	3	88*	7	.	-3	-1
COCCn1c(SCc2cnc(-c3ccccc3)s2)nnc1-c1ccncc1	6	99*	.	1	.	.
SMILES	PglD DTNB	ALR H2O2 inh	Env fusion inh	NSD2 inh	Casp6 inh	F508del corr
COC(=O)C[C@@H]1CC[C@@H]2[C@H](COc3ccc(NC(=O)c4ccc(C(F)(F)F)cc4)cc3C(=O)N2C)O1	1	.	.	.	2	11*
CCN(CC)S(=O)(=O)c1cccc(S(=O)(=O)c2cccc(S(=O)(=O)N(CC)CC)c2)c1	-1	-3	79*	6	.	.
COc1ccc(C(CC(=O)Nc2cc([N+](=O)[O-])ccc2OC)c2ccccc2)cc1 (stereo not given)	-4	-9	79*	-3	-1	.
COc1ccc(S(=O)(=O)CCC(=O)NC2CCCCC2)cc1	-6	10	.	0	.	.
C[C@H](CO)N1C[C@H](C)[C@@H](CN(C)C(=O)Nc2ccc3c(c2)OCO3)Oc2ccc(NC(=O)Cc3cn(C)c4ccccc34)cc2C1=O	.	.	.	.	0	0
O=C(Nc1ccccc1O)c1ccc2c(c1)C(=O)N(N1C(=O)c3ccccc3C1=O)C2=O	1	6	-7	2	1	-1
Cc1ccc2cc3c(NS(=O)(=O)c4cccc5nonc45)nn(CC(C)C)c3nc2c1	-8	98*	-3	10	-1	-1
O=C(Cc1cccc2ccccc12)Nc1ccccc1F	.	.	.	-2	.	.
C[C@@H]1CN([C@@H](C)CO)C(=O)c2cc(C#Cc3cccc(F)c3)cnc2O[C@H]1CN(C)C(=O)c1ccccc1F	3	.	15[16.7 µM]	.	2	-1
C[C@H]1CN([C@@H](C)CO)C(=O)CCCn2nncc2CO[C@H]1CN(C)Cc1ccc(C(F)(F)F)cc1	.	.	30[16.7 µM]	.	.	1
CC(C)C[C@H](N)c1nnc(SCC(=O)Nc2ccc(Br)cc2)o1	5	99*	1	-6	-11	0
C[C@H](CO)N1C[C@H](C)[C@H](CN(C)C(=O)CN(C)C)Oc2ncc(-c3ccc(C#N)cc3)cc2C1=O	-1	.	-35[16.7 µM]	.	-3	0
C[C@@H](NC(=O)[C@@H]1[C@@H](CO)[C@@H]2Cn3c(cccc3=O)[C@@H]2N1Cc1cccnc1)c1ccccc1	5	.	.	.	-2	.
CC(=O)N1CCN=C1SCc1ccccc1Cl	-1	101*	5	.	1	-6
CC1(C)CC(=O)C2=C(C1)Nc1ccccc1NC2c1ccc(F)cc1 (stereo not given)	0	99*	0	-2	2	-1
COC(=O)c1ccccc1NC(=O)CSc1nc2cccnc2n1C	.	-14	-2	5	2	-1
COc1ccc(NC(=O)Nc2ccc3c(c2)CC(=O)N([C@@H](C)CO)C[C@@H](C)[C@H](CN(C)C(=O)Nc2ccc4c(c2)OCO4)O3)cc1	2	.	11[16.7 µM]	.	.	1
COc1ccc(N2CCN(C(=O)CN(CCc3ccccc3)S(C)(=O)=O)CC2)cc1	-6	88*	.	1	-3	0
CO[C@@H]1CN(C)C(=O)c2cc(NC(=O)Nc3ccccc3Cl)ccc2OC[C@@H](C)N(Cc2ccccc2C(=O)O)C[C@H]1C	-3	.	3[16.7 µM]	.	0	-1
CCOc1ccc(N)c(SSc2cc(OCC)ccc2N)c1	3	7	-8	3	.	-2
O=c1cc(-c2ccc(O)c(O)c2)oc2c(C3O[C@H](CO)[C@@H](O)[C@H](O)[C@H]3O)c(O)cc(O)c12 (stereo not given in full)	-1	99*	2	.	12	3
COc1ccc2cc3c(N)nn(C(=O)c4ccc(F)cc4)c3nc2c1	.	1	63*	3	1	-4
COc1cccc(-c2csc(NNC(=O)c3cccs3)n2)c1	2	96*	-8	4	-4	1
